In PubChem BioAssay (NCI) one finds growth data, which are given here for 27 molecules.

About 83,000 compounds went through this panel and 20% of them were active in at least one assay; those are over-represented in the sample as a whole.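 Results are percent growth after 48 hours of single-concentration exposure. 100 means growth as in untreated cells, lower positive values show inhibition; negative values down to -100 show cell death.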 Calls of active or inactive are those of the source. Rule for the calls: active = growth percent below 10; inactive = the rest.

The assay concerns HL-60(TB) leukemia. Description: NCI-60 one-dose screen, 48 h (100 = growth as untreated, 0 = no growth, -100 = all killed). To be noted: 10 µM unless noted.
Consider `FC(F)(F)c1cc(Nc2ccc3cc(OCCCN4CCOCC4)ccc3n2)ccc1Cl`, for which the growth is 29% (inactive).

Regarding `O=C1CN(CCN2CC(=O)N(Cc3ccccc3)C(=O)C2)CC(=O)N1Cc1ccccc1`, the growth was 97.7% (inactive).

Regarding `COc1cc(C2NC(c3cc(OC)c(OC)c(OC)c3)C(C#N)(C#N)C2(C#N)C#N)cc(OC)c1OC` (configuration not stated), the growth is 89.3% (inactive).

With `COc1ccc(-c2cc(/C=C3\C(=O)Nc4cc(Cl)ccc43)[nH]n2)cc1`, the growth is -11.7% (active).

Regarding `Nc1nc2c(c3cnccc13)C(c1ccc(Cl)c(Cl)c1)Cc1cnccc1-2` (configuration not stated), the growth is -16.5% (active).

In the case of `CNc1ncc(-c2ccc(C(F)(F)F)cc2)c(NC2CCCCCC2)n1`, the growth is 57% (inactive).

As to `O=C(CCCCCCN1CC(=O)N2[C@H](c3ccc(Cl)cc3)c3[nH]c4ccccc4c3C[C@@H]2C1=O)NO`, the growth is 1.54% (active).

In the case of `Cc1cc(I)nc2ccccc12`, the growth was 88.8% (inactive).

In the case of `COc1ccc2c(c1)c(/C(O)=C1\COC(=O)C1=O)cn2Cc1ccc(F)cc1`, the growth was 85.6% (inactive).

For `Cc1ccc(Cc2cnc(NC(=O)/C=C/c3cccc(C)c3)s2)cc1`, the growth is -15.4% (active).

For the molecule `CCCCCCCCCCCCCCCCOC(=O)c1c(C)[nH]c(/C=C2\N=C(c3ccc[nH]3)C=C2OC)c1C`, the growth is 62.2% (inactive).

As for `CN1[C@@H]2CC[C@H]1/C(=C\c1ccccc1)C1=C2[C@@H](c2ccccc2)C(C#N)=C(N)O1`, the growth is 60.4% (inactive).

Consider `N#CSCc1ccc(Cl)c(CSC#N)c1`, for which the growth was 0.395% (active).

For `CCCCCCCCCCCCCC[n+]1ccc2c(C)c3c(c(C)c2c1)c1cc(O)ccc1n3CC`, the growth was -40.6% (active).

`COc1cc(/C=C/C(=O)c2ccc(-n3cc(CN4CCN(c5cc6c(cc5F)c(=O)c(C(=O)O)cn6C5CC5)CC4)nn3)cc2)cc(OC)c1OC`: the growth was 98.8% (inactive).

Consider `O=C(NOC[C@H](O)CO)c1ccc(F)c(F)c1Nc1ccc(I)cc1F`, for which the growth is 6.7% (active).

As to `FC(F)(F)c1cc(-c2nnc3n2N=C(N2CCCC2)CS3)cc(C(F)(F)F)c1`, the growth was 113% (inactive).

With `N#Cc1c(-c2cccc(F)c2)cc(-c2cccnc2)[nH]c1=O`, the growth was 98% (inactive).

As to `Nc1ccc(/C=N/Nc2ccnc3c(N)cccc23)c2cccnc12`, the growth is -60.4% (active).

With `COC(=O)C(N)CSC(c1ccccc1)(c1ccccc1)c1ccccc1` (configuration not stated), the growth is -28.7% (active).

Regarding `COC(=O)[C@]12CC[C@@H](C)[C@H](C)[C@@H]1C1=CC[C@@H]3[C@@](C)(CC#N)C4=C(C[C@@]3(C)[C@]1(C)CC2)OC[C@]4(C)C=O`, the growth is -10.8% (active).

For `CC(C)CCSc1nc(-c2ccc(F)cc2)c(C#N)c(N2CCCCC2)n1`, the growth is 73.1% (inactive).

For `Cc1cc(C)c(NC(=O)c2sc3nc4c(cc3c2N)CCCC4)c(C)c1`, the growth was -6.2% (active).

For the molecule `O=C(/C=C/c1ccc(Cl)cc1)c1ccc(Nc2nc(NCCO)nc(N3CCOCC3)n2)cc1`, the growth was 99% (inactive).

Consider `COc1ccc(-c2cc(=O)oc3ccc(Cl)cc23)cc1F`, for which the growth is -21.9% (active).

`O=C(Nc1ccc(Cl)cc1)N1NC(c2ccc(Cl)cc2)C=C1c1ccccc1` (configuration not stated): the growth was 80.3% (inactive).

For the molecule `CCCC(=O)OCC(COC(=O)CCC)OC(=O)CCC`, the growth was 100% (inactive).
